# In PubChem BioAssay (NCI):
# Compounds without any hit were thinned out: in the full panel of roughly 83,000, 20% have a hit.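 Compound tested at a single concentration for 48 hours in 96-well plates; a percent growth value below 10 was scored as active.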 The source made the active and inactive calls.
# Test system: HL-60(TB) leukemia
# Assay: NCI-60 one-dose screen, 48 h (100 = growth as untreated, 0 = no growth, -100 = all killed)
# Conditions: 10 µM unless noted
row,Structure (SMILES),growth
1,O=Nc1ccc2ccccc2c1O,74.3% (inactive)
2,Cc1cc(N)c2cc(NC(=O)/C=C\c3ccccc3Cl)ccc2n1,-29.3% (active)
3,O=[N+]([O-])c1cc(S(=O)(=O)OCC2CO2)ccc1Cl (centres undefined),80.2% (inactive)
4,COc1ccc(/C=C/C(=O)c2cc(OC)c(OC)c(OC)c2)cc1OCC(=O)Nc1nc2ccc(OC(F)(F)F)cc2s1,6.61% (active)
5,COc1cc2c3c(n([C@H]4CCOC4)c(=O)c2cc1OC)-c1cc2c(cc1C3=O)OCO2,25% (inactive)
6,CCOC(=O)CSc1c(-c2ccccc2)c2cc(Cl)ccc2[nH]c1=O,84.7% (inactive)
7,C/C(=C\c1cnc(C)s1)[C@@H]1C[C@@H]2O[C@@H]2CCC[C@H](C)[C@H](O)[C@@H](C)C(=O)C(C)(C)[C@@H](O)CC(=O)O1,0.639% (active)
8,CNS(=O)(=O)Oc1ccc(-c2sc3cc(OS(=O)(=O)NC)ccc3c2C(=O)c2ccc(OCCN3CCCCC3)cc2)cc1,94.8% (inactive)
9,CN(C)C(=S)SCN1C(=O)c2ccc([N+](=O)[O-])cc2S1(=O)=O,75.3% (inactive)
10,Nc1ccc(N)c2c1C(=O)c1cccc([N+](=O)[O-])c1C2=O,17.8% (inactive)
11,C=CCc1cc(Nc2c3ccc(Cl)cc3nc3ccc(OC)cc23)cc(CN(CC)CC)c1O,-17% (active)
12,Cc1nc(C)c(-c2nn3c(-c4cccc(F)c4)nnc3s2)s1,107% (inactive)
13,CCCCCCCCCCCC1=NCCCN1CCCC,104% (inactive)
14,Cc1ccc(-c2nc(N3CCCNCC3)c3oc(-c4ccccc4)nc3n2)cc1,-69.7% (active)
